NIH3T3 tox: Cytotoxic Profiling in NIH 3T3 Cell Line of Diverse Libraries Using Quantitative High-Throughput Screening | NIH 3T3 viability, CellTiter-Glo ATP luminescence, 48-72 h | Potency, µM (top dose mostly 96.7 µM), usual class: inhibitors | hit rate 4.3% among 94,000 | AID 1345082, 2018; further: nearly all actives have a fitted effect of over 55% in size
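Cytotoxicity was measured by CellTiter-Glo ATP luminescence after 48 or 72 h compound exposure at 37 °C. Mouse NIH 3T3 fibroblasts were seeded at 400 cells/well and dosed by 23 nL pin transfer.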
Luciferase inh: Firefly luciferase inhibition profiling of diverse chemical library using quantitative high-throughput screening. Luciferin 4-monooxygenase (Photinus pyralis), P08659. purified P. pyralis luciferase, luminescence, biochemical. Potency, µM (titrated, usually from 115 µM), hits mostly inhibitors. hit rate 2.5% among 76,000. AID 1347043, 2019; further: nearly all actives have a fitted effect of over 65% in size
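Luminescence read by CCD imaging after purified firefly luciferase (10nM final) was added to substrate buffer holding 10uM D-luciferin and 10uM ATP, pH 7.5, pre-dosed with compound.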
hNpr1 antagonist: Natriuretic polypeptide receptor (hNpr1) antagonism - Primary qHTS; Atrial natriuretic peptide receptor 1 (Homo sapiens), P16066; AID 1347048, 2019; HEK293 hNpr1 GloSensor cGMP, ANP-stimulated luminescence; Potency, µM (series often up to 46.3 µM), most hits filed as inhibitors; hit rate 1.6% among 76,000; calls by dose curve; further: nearly all actives have a fitted effect of over 60% in size
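HEK293 cells stably expressing human Npr1 and cGMP GloSensor pGS-40F, loaded 2 h with 2% GloSensor reagent, given compound 30 min at room temperature. Luminescence read before and 20 min after 0.1 nM hNppA.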
GPT2 inh: Primary qHTS assay for inhibitors of Glutamate pyruvate transaminase 2 (GPT2); hit rate 0.25% among 100,000; Potency, µM (top dose mostly 57.7 µM), most hits filed as inhibitors; Recombinant GPT2, coupled pyruvate oxidase/HRP Amplex Red fluorescence; Alanine aminotransferase 2 (Homo sapiens), Q8TD30; AID 1671188, 2021; further: nearly all actives have a fitted effect of over 60% in size
Target sequence (Q8TD30 whole entry, looked up): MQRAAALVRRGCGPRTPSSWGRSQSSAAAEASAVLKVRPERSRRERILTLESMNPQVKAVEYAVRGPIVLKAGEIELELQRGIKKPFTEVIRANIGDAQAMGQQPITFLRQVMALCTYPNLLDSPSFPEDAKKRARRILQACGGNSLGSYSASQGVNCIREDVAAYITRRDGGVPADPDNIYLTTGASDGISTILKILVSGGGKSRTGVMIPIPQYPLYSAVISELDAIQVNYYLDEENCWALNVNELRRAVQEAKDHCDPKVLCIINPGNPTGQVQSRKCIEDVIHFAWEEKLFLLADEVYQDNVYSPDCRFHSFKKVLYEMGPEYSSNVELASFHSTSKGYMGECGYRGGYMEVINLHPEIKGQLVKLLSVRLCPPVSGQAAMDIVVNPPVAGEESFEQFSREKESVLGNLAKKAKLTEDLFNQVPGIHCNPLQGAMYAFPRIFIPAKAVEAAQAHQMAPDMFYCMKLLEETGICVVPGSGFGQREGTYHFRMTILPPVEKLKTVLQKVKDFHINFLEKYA
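Fluorescence read-out: pyruvate from GPT2 turnover coupled to pyruvate oxidase, HRP and Amplex Red (0.2mM ThPP, 0.2U/mL PO and HRP, 50uM Amplex final). Substrates 250uM a-KG, 2mM L-alanine; enzyme 10ng/uL; 30 min RT.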
HEK293 tox: Cytotoxic Profiling in HEK 293 Cell Line of Diverse Libraries Using Quantitative High-Throughput Screening | HEK 293 viability, ATP luminescence (CellTiter-Glo), 48-72 h | Potency, µM (series often up to 115 µM), actives largely listed as inhibitors | hit rate 6.6% among 94,000; further: nearly all actives have a fitted effect of over 60% in size
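250 HEK 293 cells/well; compound by pintool; incubated 48 or 72 hr at 37 degree Celsius; CellTiter-Glo added, 10 min RT, luminescence imaged.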
Hits are given with their value; - = inactive; ? = inconclusive; . = no result shown; ! = not confirmed by another sample; [ ] = dose if it differs, or a comment. Hits are enriched below; roughly 10% of the tested compounds scored in any of these assays. Unless noted, the call rests on the fitted dose curve; in most records, active means well fitted curve in the direction sought with a large enough effect; inconclusive means small, poorly fitted or top-dose-only effect, or another doubt; inactive means no such curve, though single readings can be large; an effect the other way counts as inactive or inconclusive.

SMILES | NIH3T3 tox | Luciferase inh | hNpr1 antagonist | GPT2 inh | HEK293 tox
COc1ccccc1Nc1ccnc(N2CCN(C(=O)c3ccccc3)CC2)n1 | 35µM | . | . | - | ?
O=C(CNC(=O)c1cccc(-c2ccsc2)c1)NCc1ccccc1F | - | . | . | - | -
COc1ccc(CC2(CO)CCN(c3cc(OC)nc(N)n3)CC2)cc1 | - | - | ? | - | 45µM
Cc1ccccc1CN1C[C@@H]2C(=O)N(C)C(=O)[C@@H]2C1 | - | - | - | - | -
Cc1ccccc1CN1CCc2ncc(C(=O)NCCC(C)C)n2CC1 | ? | - | - | - | ?
Cc1nc(-c2cccc(Cl)c2)n(CC(=O)Nc2cccc(C(C)C)c2)c(=O)c1CCO | 25µM | - | - | - | ?
CN1CCC(Cn2ccc3c(N4CCOCC4)nc(-c4cccc5[nH]ncc45)cc32)CC1 | 45µM | - | - | - | ?
CCc1ccc(S(=O)(=O)c2nnn3c2nc(NCc2ccc(F)cc2)c2ccccc23)cc1 | ? | . | . | - | -
CN(c1cc(=O)c2ccnc(-c3cccc(C(F)(F)F)c3)c2o1)C1CCOCC1 | 13µM | - | - | - | -
O=C(Nc1cnc(-c2cccc(Cl)c2)nc1)c1nccc2ccccc12 | ? | - | - | - | ?
O=C(NC1CC1)c1nc(-c2ccc(Cl)cc2Cl)c2ccccn12 | ? | - | - | - | 35µM
CCN(Cc1ccncc1)C(=O)c1cc(-c2cnn(CC)c2)nc2cc(C)ccc12 | 2.82µM | ? | - | - | ?
O=C1[C@H]2CC[C@H](CN(Cc3ccc(-n4ccnc4)cc3)C2)N1CC1CCC1 | 40µM | - | ? | - | ?
Cn1cnc(S(=O)(=O)N2CCCC(Cc3noc(-c4ccccc4)n3)C2)c1 (configuration not stated) | ? | 35.5µM | - | ? | ?
O=C1NC(=NC2CCCCC2)C2(CCCN(Cc3ccsc3)C2)N1c1cc(F)cc(F)c1 (configuration not stated) | ? | . | . | - | ?
N#Cc1ccc2nc([C@H]3CCN(Cc4ccc(F)c(F)c4)C3)[nH]c2c1 | 31.6µM | - | - | - | ?
O=C1CN(C(=O)CCC(=O)N2CCC(CCOc3ccc(F)cc3)C2)c2ccccc2N1 (configuration not stated) | ? | - | ? | - | ?
O=C(NC1CCCCCC1)c1ccc2nccn2c1 | - | 40µM | - | - | ?
COc1cccc(CCC(=O)N2CCC(c3noc(-c4cnccn4)n3)C2)c1 (configuration not stated) | - | - | - | - | -
O=C1N(Cc2cccc(F)c2F)CCCC1(O)CN1CCCCC1 (configuration not stated) | - | - | - | - | -
Cc1nn(-c2ccccc2)c2c1C(C1CC1)N(C1CN(C(=O)c3ccc(C(F)(F)F)cc3)C1)C2=O (configuration not stated) | - | . | . | . | ?
CSc1ccc(-c2cccc(CN3CCC(N[S+](=O)([O-])c4ccccc4)CC3)c2)cc1 | 15.8µM | . | . | . | 28.2µM
CN(C)c1ccc(CN2CCNc3cc(Nc4ccccc4)ncc3C2)cc1 | 56.2µM | - | - | - | ?
CC1=C[C@@H](CNC(=O)Nc2ccccc2)[C@H](C(C)C)C[C@H]1Cc1nnc(-c2ccncc2)o1 | ? | - | ? | - | 22µM
Cc1c(F)cccc1NC(=O)Nc1cccc(-c2nnc3n2CCCC3)c1 | - | ? | - | - | -
SMILES | NIH3T3 tox | Luciferase inh | hNpr1 antagonist | GPT2 inh | HEK293 tox
COc1ccccc1-c1cccc(CN2CCCC(C(=O)NCc3ccccc3)C2)c1 (configuration not stated) | ? | . | . | - | 11.2µM
Cc1ccc(C(=O)N2CCn3c(nn(-c4ccncc4)c3=O)C2)cc1 | ? | - | ? | - | ?
CN(C)Cc1cn(C[C@H]2C[C@@H](NS(C)(=O)=O)[C@H](O)[C@@H]2O)nn1 | - | - | - | ? | -
Cc1cc(C)cc(NC(=O)c2ccc3c(c2)N(C)C2CCCCN2C3=O)c1 (configuration not stated) | ? | ? | - | - | ?
Cc1ccc(NC(=O)c2nc3sccn3c2-c2ccncc2)cc1 | ? | . | . | - | 112µM
COc1cccc(CN2C[C@@H](CO)[C@H](C3CCN(C(C)=O)CC3)C2)c1 | - | - | - | - | -
CC(=O)N1CCC(N2C(=O)c3c(c(C)nn3-c3ccccc3)C2C(C)C)CC1 (configuration not stated) | ? | . | . | . | -
O=C(N1CC(Oc2ccc(-c3noc(-c4ccccc4)n3)cc2)C1)C1(c2ccccc2)CC1 | - | - | - | - | -
O=C(O)c1cnc(-c2cc(NCc3ccccn3)nc3[nH]ccc23)c(Cl)c1 | - | 39.8µM | - | - | -
Cc1ccc(Nc2ccnc(N3CCCC(C(=O)NCc4cccs4)C3)n2)cc1 (configuration not stated) | 18µM | . | . | - | 10µM
COCCOC1CCOC2(CCN(C(=O)Nc3cccc(C)c3)CC2)C1 (configuration not stated) | - | - | - | - | -
COc1ccc(-c2cc3c(=O)n(CCNC(=O)c4cccc(OC)c4OC)ccn3n2)cc1 | ? | 6.3µM | - | - | 35µM
CCN1c2cc(C(=O)Nc3ccc(Cl)cc3)ccc2C(=O)N2CCCCCC21 (configuration not stated) | ? | - | - | - | 45µM
CCCC1=Nc2cc(C(=O)NCCc3ccc(OC)c(OC)c3)ccc2Sc2ccc(C)cc21 | ? | - | - | - | ?
O=C(NCCN[S+](=O)([O-])c1ccccc1)c1cccc(-c2ccsc2)c1 | ? | . | . | - | 50µM
CCN1C(=O)CN(C(=O)CC(C)C)CC12CCOCC2 | - | - | - | - | -
O=C(c1cc2cc(Cl)ccc2[nH]1)N1C[C@@H](CO)[C@H](c2ccccn2)C1 | ? | - | - | ? | ?
CO[C@@]12[C@H](COC(N)=O)C3=C(C(=O)C(C)=C(N)C3=O)N1C[C@@H]1N[C@@H]12 | . | . | . | 14µM! | .
O=C(Cc1cccc(F)c1)NC1CCN(c2ccc(F)cc2)C1=O (configuration not stated) | - | - | - | - | -
O=C1NC(=NC2CCCCC2)C2(CCN(CC3CC3)CC2)N1c1cc(F)cc(F)c1 | ? | . | . | - | -
Cc1n[nH]c(C)c1CNC(=O)C1CCN(C(=O)c2ncn3c2COC(c2ccc(F)cc2)C3)CC1 (configuration not stated) | - | 25.1µM | - | - | -
O=[S+]([O-])(NC1CCCN(Cc2ccc(-c3cncnc3)cc2)C1)c1ccccc1 (configuration not stated) | - | . | . | - | ?
COc1ccccc1Cc1nccc(C2(c3ccccc3Cl)CCNCC2)n1 | 22µM | - | - | -[11.5 µM] | ?
